Results from PubChem BioAssay AID651730 (NMMLSC, 2012).
The source made the active and inactive calls. No rule for the calls is given here.

Assay: V-ATPase regulators in yeast, S. cerevisiae, pHLuorin, powder sets 2-3, dose response (AID 651730)
Details: S. cerevisiae vacuolar pH, pHluorin fluorescence; series mostly up to 100 µM

Compound	outcome
NS(=O)(=O)c1ccc(C(=O)N2CCN(c3nc4ccc(F)cc4s3)CC2)o1	inactive
O=C(Nc1ccccc1N1CCOCC1)c1cccc(Cl)n1	inactive
O=C(c1cccc(Br)n1)N1CCN(c2nc3ccc(F)cc3s2)CC1	inactive
O=C(c1ccc(-c2ccccc2)o1)N1CCN(c2nc3ccc(F)cc3s2)CC1	inactive
O=C(c1cc(CO)ccn1)N1CCN(c2nc3ccc(F)cc3s2)CC1	inactive
O=C(Nc1ccccc1N1CCOCC1)c1cccc(C(F)(F)F)c1	inactive
CN(C)C(=O)c1cccc(C(=O)N2CCN(c3nc4ccc(F)cc4s3)CC2)c1	inactive
O=C(Nc1ccccc1N1CCOCC1)c1cc(Cl)ccn1	inactive
COCc1ccc(C(=O)Nc2ccccc2N2CCOCC2)o1	inactive
O=C(c1cccc(Cl)n1)N1CCN(c2nc3ccc(F)cc3s2)CC1	inactive
Nc1cncc(C(=O)N2CCN(c3nc4ccc(F)cc4s3)CC2)n1	inactive
Cc1ccnc(C(=O)Nc2ccccc2N2CCOCC2)c1	inactive
O=C(c1cc(Cl)ccn1)N1CCN(c2nc3ccc(F)cc3s2)CC1	inactive
CC(C)(C)c1ccc(C(=O)Nc2ccccc2N2CCOCC2)o1	inactive
CN(C)Cc1cccc(C(=O)N2CCN(c3nc4ccc(F)cc4s3)CC2)c1	inactive
O=C(c1cc(C(F)(F)F)ccn1)N1CCN(c2nc3ccc(F)cc3s2)CC1	inactive
CN(C)S(=O)(=O)c1cccc(C(=O)N2CCN(c3nc4ccc(F)cc4s3)CC2)c1	inactive
CN(C)S(=O)(=O)c1cccc(C(=O)Nc2ccccc2N2CCOCC2)c1	inactive
O=C(Nc1ccccc1N1CCOCC1)c1ccc(C(F)(F)F)o1	inactive
Nc1cncc(C(=O)Nc2ccccc2N2CCOCC2)n1	inactive
NC(=O)c1cccc(C(=O)N2CCN(c3nc4ccc(F)cc4s3)CC2)c1	inactive
O=C(c1cccc(C(F)(F)F)c1)N1CCN(c2nc3ccc(F)cc3s2)CC1	inactive
Cc1ccc(C(=O)N2CCN(c3nc4ccc(F)cc4s3)CC2)o1	inactive
CN(C)Cc1ccc(C(=O)Nc2ccccc2N2CCOCC2)o1	inactive
NS(=O)(=O)c1cccc(C(=O)Nc2ccccc2N2CCOCC2)c1	inactive
COCc1cccc(C(=O)Nc2ccccc2N2CCOCC2)c1	inactive
NS(=O)(=O)c1cccc(C(=O)N2CCN(c3nc4ccc(F)cc4s3)CC2)c1	inactive
O=C(Nc1ccccc1N1CCOCC1)c1cncc(Cl)n1	inactive
CS(=O)(=O)c1ccc(C(=O)N2CCN(c3nc4ccc(F)cc4s3)CC2)o1	inactive
CN(C)C(=O)c1cccc(C(=O)Nc2ccccc2N2CCOCC2)c1	inactive
